assay: Confirmation and Secondary Assay for Modulators of Hemoglobin Beta Chain Splicing at IVS2 654 locus (AID 910); settings: HeLa EGFP-654 splicing reporter, GFP fluorescence, 48 h; series mostly up to 46.1 µM; activation (splicing correction): at the top concentration; active = well fitted activation curve with a large enough effect; inconclusive = small, poorly fitted or top-dose-only effect; inactive = flat fitted curve, though single readings scatter;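 also: HeLa cells stably carrying EGFP split by mutant beta-globin IVS2-654 intron; % of control where 0% means no effect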
From the text: NIH Chemical Genomics Center [NCGC] NIH Molecular Libraries Screening Centers Network [MLSCN] MLSCN Grant: 1 X01 MH080684-01 PI Name: Dr. Ryszard Kole NCGC Assay Overview: Modulation of Alternative Splicing as Therapy Abnormal splicing is associated with a number of diseases, including cancer and genetic diseases such as cystic fibrosis, muscular dystrophy and beta-thalassemia. Alteration of disease associated splicing patterns provides a promising target for treatment. […] Mutations in the second intron of the b-globin gene at positions 654 or 705 are clinically relevant and cause mis-splicing which results in an out of frame gene product. […] EGFP-654 HeLa Cells as screen system. HeLa cell lines were stably transfected with a construct in which the EGFP (enhanced green fluorescent protein) cDNA was interrupted by the second intron of the beta-globin gene (IVS2-654). The ISV2 intron contains mutations which cause mis-splicing of EGFP and premature termination of EGFP which results in a nonfluorescent protein product. […] Expression of the transgene was driven by the CMV promoter. We concluded that a low molecular weight compound, which restored correct splicing of intron 2 would also generate functional EGFP protein, resulting in a fluorescent signal. Thus, the HeLa cells that express the EGFP-654 construct can be used for high throughput screening of a chemical library.
NCGC Assay Protocol Summary: Confirmatory Screening. Freshly thawed HeLa EGFP-654 cells were seeded in 5 ul of optimem media (Invitrogen) containing 2 % fetal calf serum (Hyclone) and 1x penicillin/streptomycin (Invitrogen) at a concentration of 500 cells per well in 1536-well plates. Cells were incubated overnight at 37C in 5% CO2. The next day, cells were treated with DMSO, 500 nM antisense ISV2 654 PNA control oligo, or library compound and allowed to grow at 37C in 5% CO2 for 2 days. The PNA oligo blocked the mutation site in the intron and allowed proper (wild type) splicing to occur, resulting in full length EGFP expression and also allowed for optimization of the assay parameters. Plates were read in the Acumen Explorer (TTP Labtech) using 488 nm laser excitation and 500-520 nm emission PMT filter in a 1 x 8 uM capture mode. Fluorescnet objects ranging in size from 5 to 250 uM were measured and the total peak GFP intensity for each well was used for data analysis. Keywords: Thalassemia, beta-thalassemia, beta-globin, EGFP, ISV2 654, ISV2 705, SSO, PNA, antisense, splicing, MLSMR, MLSCN, NIH Roadmap, qHTS, NCGC

Activation (splicing correction), inactive:
CC(C)CC1C(=O)N2CCCC2C2(O)O[C@@](NC(=O)C3C=C4c5cccc6[nH]c(Br)c(c56)CC4N(C)C3)(C(C)C)C(=O)N12 (stereo not given in full) -8.85%
Cn1c(=O)[nH]c(=O)c2[nH]cnc21 6.91%
O=C(O)/C=C/C=C/c1ccccc1 5.28% [at 38.3 µM]
CC(=O)OCC(=O)[C@@]1(O)CCC2C3CCC4=CC(=O)CC[C@]4(C)C3C(=O)C[C@]21C (stereo not given in full) 0.495%
COc1cc2c(cc1OC)C1C(=O)c3c(cc4c(c3O)C=CC(C)(C)O4)OC1CO2 (stereo not given) -2.22% [at 38.3 µM]
COc1cc2c(cc1OC)C1C(=O)c3c(O)cc4c(c3OC1CO2)C=CC(C)(C)O4 (stereo not given) -7.82%
CNC1C(O)C2OC3OC(C)CC(=O)[C@@]3(O)O[C@H]2[C@H](NC)C1O (stereo not given in full) 2.52%
COc1c2c(cc3occ(-c4ccc5c(c4)OCO5)c(=O)c13)OC(C)(C)C=C2 -0.397% [at 38.3 µM]
COC(=O)CC1[C@@]2(C)C[C@]34OC5(C)OC6(C7CC(=O)OC(c8ccoc8)[C@]7(C)CCC6(O5)[C@]13C)C(OC(C)=O)[C@]4(OC(C)=O)C2OC(C)=O (stereo not given in full) 0.279% [at 38.3 µM]
CC1CC2C3CCC4=CC(=O)C=C[C@@]4(C)[C@]3(F)C(O)C[C@]2(C)[C@]1(O)C(=O)COP(=O)(O)O (stereo not given in full) 5.17%
CC1(C)C=Cc2c(cc3occ(-c4ccc5c(c4)OCO5)c(=O)c3c2O)O1 -6.63%
C=CC(C1=CC(=O)C(OC)=CC1=O)c1ccc(OC)cc1 (stereo not given) 1.26% [at 38.3 µM]
NC(=O)c1cc[n+](CC2=C(C(=O)O)N3C(=O)C(NC(=O)C(c4ccccc4)S(=O)(=O)[O-])C3SC2)cc1 (stereo not given) 10.4%
COc1cc(C2c3cc4c(cc3C(OC3OC5COC(C)O[C@@H]5C(O)C3O)C3COC(=O)C23)OCO4)cc(OC)c1O (stereo not given in full) 24.7%
COC(=O)C1C(O)CC[C@H]2CN3CCc4c([nH]c5ccccc45)C3C[C@H]12 (stereo not given in full) -1.68% [at 38.3 µM]
COc1ccc(/C=C/C(=O)c2cc(O)ccc2O)cc1 8.36%
NC(C(=O)O)C(O)C(=O)O (stereo not given) 2.67% [at 38.3 µM]
COc1c2ccoc2cc2oc(C)cc(=O)c12 -0.985% [at 38.3 µM]
C[C@]12CCC(=O)C=C1CCC1C2C(O)C[C@]2(C)C1CC[C@]2(O)C(=O)COC(=O)CCC(=O)O (stereo not given in full) -0.0003%
C=C1CCC2C(CC2(C)C)C(=O)CCC1O (stereo not given) 1.9% [at 38.3 µM]
NCC1O[C@H](O[C@@H]2C(O)[C@H](O[C@H]3OC(CO)C(O)C(N)C3O)[C@@H](N)C[C@H]2N)[C@@H](N)CC1O (stereo not given in full) 3.77%
C=C1C(=O)C23C(O)C1CCC2[C@]12COC3(O)C(O)C1C(C)(C)CC[C@H]2O (stereo not given in full) 22.5%
CCCCCC(=O)O[C@@]1(C(C)=O)CCC2C3CCC4=CC(=O)CC[C@@]4(C)C3CC[C@]21C (stereo not given in full) -6.91%
COc1c(CC(=O)c2cc3c(cc2O)OC(C)(C)C(O)C3)ccc2c1C=CC(C)(C)O2 (stereo not given) -4.35%
O=C(OCC1OC(OC(=O)c2cc(O)c(O)c(OC(=O)c3cc(O)c(O)c(O)c3)c2)[C@@H](OC(=O)c2cc(O)c(O)c(OC(=O)c3cc(O)c(O)c(O)c3)c2)C(OC(=O)c2cc(O)c(O)c(OC(=O)c3cc(O)c(O)c(O)c3)c2)C1OC(=O)c1cc(O)c(O)c(OC(=O)c2cc(O)c(O)c(O)c2)c1)c1cc(O)c(O)c(OC(=O)c2cc(O)c(O)c(O)c2)c1 (stereo not given in full) -7.96%
C[C@@]12CCC(OC(=O)c3ccccc3)CC1CCc1ccccc12 (stereo not given in full) -0.966% [at 38.3 µM]
CC1CC[C@@]23CCC4(C)[C@@]5(C)CCC6C(C)(C)C(=O)CC[C@@]6(C)C5C=C[C@@]4(OC2=O)C3C1C (stereo not given in full) 0.921% [at 38.3 µM]
C[N+]1(C)C2CC(OC(=O)C(CO)c3ccccc3)CC1C1OC12 (stereo not given) 9.41%
O=c1c(-c2ccc(O)cc2)coc2c(C3OC(CO)C(O)C(O)C3O)c(O)ccc12 (stereo not given) 0.573%
NC(=O)c1ccc[n+]([C@@H]2OC(COP(=O)([O-])OP(=O)(O)OCC3OC(n4cnc5c(N)ncnc54)C(O)C3O)C(O)C2O)c1 (stereo not given in full) 5.41%
C=C1C(=O)OC2C1CC/C(C)=C/CCC1(C)OC21 (stereo not given) -1.46% [at 38.3 µM]
CN(C)c1ccc(O)c2c1C[C@@H]1C[C@H]3C(N(C)C)C(=O)C(C(N)=O)=C(O)[C@@]3(O)C(=O)C1=C2O (stereo not given in full) -3.08%
C=C1c2cccc(O)c2C(O)=C2C(=O)[C@]3(O)C(O)=C(C(N)=O)C(=O)C(N(C)C)C3C(O)C12 (stereo not given in full) 2.01%
NC1C(O)OC(CO)[C@@H](O)[C@@H]1O[C@H]1O[C@@H](C(=O)O)C(O)C(O)C1O (stereo not given in full) 0.0942% [at 38.3 µM]
O=c1[nH]cnc2c1ncn2C1CC(O)C(CO)O1 (stereo not given) 0.685% [at 38.3 µM]
CC(=O)OC1CCC2(C)C3=C(CCC2C1(C)C)[C@@]1(C)CCC(C(C)CCC=C(C)C)[C@@]1(C)CC3 (stereo not given in full) 2.59%
CC1(C)C(=O)C=C[C@@]2(C)C1C=C[C@@]1(C)C2CC[C@@]2(C)C(c3ccoc3)OC(=O)C3OC312 (stereo not given in full) -8.98%
COc1cc(OC)c2c(OC)c(-c3ccc4c(c3)OCO4)c(=O)oc2c1 -1.07% [at 38.3 µM]
CN1C[C@H](C(=O)N[C@@]2(C)O[C@@]3(O)C4CCCN4C(=O)C(Cc4ccccc4)N3C2=O)C[C@H]2c3cccc4[nH]cc(c34)C[C@H]21 (stereo not given in full) 1.71%
CC1CC2C(C(O)C[C@]3(C)C2CC[C@]3(O)C(=O)CO)[C@]2(C)C=CC(=O)C=C12 (stereo not given in full) -2.89%

From PubChem BioAssay (NCATS)
